Measured values published in PubChem BioAssay (NCI).
Compounds without any hit were thinned out: in the full panel of roughly 79,000, 15% have a hit. Unmarked numbers belong to inactive results. Active and inactive are the calls of the source. Rule as the data show it: active = growth inhibition above about 70%; inactive = the rest.

Test: NCI Yeast Anticancer Drug Screen. Data for the CLN2oe strain (AID 163);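 also: 0% = growth of vehicle-only control cultures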
Settings: S. cerevisiae CLN2oe strain, hits give high values
Experimental: Growth inhibition of yeast strains with defined genetic alterations is measured as a screen for potential anti-cancer activity. Selected strains with alterations in DNA damage repair or cell cycle control were exposed to compounds and growth inhibition was measured relative to vehicle treated controls. The strain used in this assay is CLN2oe

Cc1cc(O)c2c(c1O)C(=O)C13C(=C2O)C(=O)C2C(O)C1C1C(O)C3C(=O)C3=C(O)c4c(O)cc(C)c(O)c4C(=O)C321 (stereo not given)
growth inhibition (at 1.2 µM): 18% | growth inhibition (at 3.7 µM): 17% | growth inhibition (at 11.0 µM): 84% (active) | growth inhibition (at 33.0 µM): 91% (active) | growth inhibition (at 100.0 µM): 83% (active)

O=NN(CCCl)C(=O)NC1CCCCC1
growth inhibition (at 1.2 µM): -3% | growth inhibition (at 3.7 µM): -2% | growth inhibition (at 11.0 µM): -3% | growth inhibition (at 33.0 µM): -5% | growth inhibition (at 100.0 µM): 18%

NC(N)=N/N=C/c1cc(Cl)cc(Cl)c1O
growth inhibition (at 1.2 µM): 15% | growth inhibition (at 3.7 µM): 23% | growth inhibition (at 11.0 µM): 21% | growth inhibition (at 33.0 µM): 33% | growth inhibition (at 100.0 µM): 93% (active)

O=C1C=CC(=O)N1c1ccc(I)cc1
growth inhibition (at 1.2 µM): 13% | growth inhibition (at 3.7 µM): 26% | growth inhibition (at 11.0 µM): 96% (active) | growth inhibition (at 33.0 µM): 100% (active) | growth inhibition (at 100.0 µM): 99% (active)

CCC(C)(c1ccc(O)c(C)c1)c1ccc(O)c(C)c1
growth inhibition (at 1.2 µM): -36% | growth inhibition (at 3.7 µM): -28% | growth inhibition (at 11.0 µM): 45% | growth inhibition (at 33.0 µM): 97% (active) | growth inhibition (at 100.0 µM): 98% (active)

OB(O)c1ccccc1C#Cc1ccccc1B(O)O
growth inhibition (at 1.2 µM): -2% | growth inhibition (at 3.7 µM): 1% | growth inhibition (at 11.0 µM): 13% | growth inhibition (at 33.0 µM): 38% | growth inhibition (at 100.0 µM): 86% (active)

N#C/C(=C/c1c(Cl)cccc1Cl)C(N)=O
growth inhibition (at 1.2 µM): 9% | growth inhibition (at 3.7 µM): -2% | growth inhibition (at 11.0 µM): 3% | growth inhibition (at 33.0 µM): 18% | growth inhibition (at 100.0 µM): 81% (active)

Oc1ccccc1N=Cc1ccc(Cl)cc1
growth inhibition (at 1.2 µM): -4% | growth inhibition (at 3.7 µM): -2% | growth inhibition (at 11.0 µM): -1% | growth inhibition (at 33.0 µM): 1% | growth inhibition (at 100.0 µM): 9%
